For experiment [1], the target named is Cellular tumor antigen p53 (Homo sapiens) (UniProt P04637). Nature of the experiment: TOX21_p53_BLA_p2_ratio: Tox21 HCT-116 p53 Agonism Beta-lactamase Assay, Ratio, Phase 2 (AID 2283592; active means hit-call score of the fitted dose curve at least 0.9, where 1 is the maximum). Summed up: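 In this cell-based reporter format, HCT116 cells were dosed with chemicals delivered from DMSO by 217-fold dilution and incubated 16 h at 37C. Emission at 460 and 530 nm after 2 h CCF4-AM loading provided the ratio, fitted upward versus DMSO.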
Chain of Cellular tumor antigen p53 (Homo sapiens) (P04637 whole entry, looked up): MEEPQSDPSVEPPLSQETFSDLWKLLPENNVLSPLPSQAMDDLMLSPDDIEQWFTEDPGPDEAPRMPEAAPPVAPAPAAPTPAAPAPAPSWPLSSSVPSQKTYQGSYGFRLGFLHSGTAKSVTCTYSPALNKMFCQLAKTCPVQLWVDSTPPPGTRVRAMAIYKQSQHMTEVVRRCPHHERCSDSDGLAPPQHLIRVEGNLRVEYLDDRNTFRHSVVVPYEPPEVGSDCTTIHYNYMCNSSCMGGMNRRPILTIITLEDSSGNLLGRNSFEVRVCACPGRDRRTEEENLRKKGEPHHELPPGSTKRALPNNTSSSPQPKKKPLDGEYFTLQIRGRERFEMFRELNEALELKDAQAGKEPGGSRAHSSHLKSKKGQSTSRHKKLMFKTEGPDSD

Experiment [2] is described as follows: TOX21_p53_BLA_p3_viability: Viability Assessment in the Tox21 HCT-116 p53 Agonism Beta-lactamase Assay, Phase 3 (AID 2283593; active means hit-call score of the fitted dose curve at least 0.9, where 1 is the maximum;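 further: cells exposed to compound for 16 h before reading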). In short, it runs like this: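 HCT-116 cells (4000/well) rested 5 h at 37C, then got DMSO compounds by pin tool (217-fold dilution) for 16 h at 37C, 5% CO2. After the bla read, CellTiter-Glo was added and luminescence read at 30 min, room temperature.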

The target of experiment [3] is Cellular tumor antigen p53 (Homo sapiens) (UniProt P04637). Nature of the experiment: TOX21_p53_BLA_p3_ratio: Tox21 HCT-116 p53 Agonism Beta-lactamase Assay, Ratio, Phase 3 (AID 2283596; active means hit-call score of the fitted dose curve at least 0.9, where 1 is the maximum). Summed up: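 HCT116 p53-bla cells (4000/well) given compound in DMSO (217-fold dilution) after 5 h, incubated 16 h at 37C. CCF4-AM substrate 2 h at room temperature; 460/530 nm emission ratio, gain fitted against DMSO.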

Experiment [4] in a line: TOX21_p53_BLA_p4_viability: Viability Assessment in the Tox21 HCT-116 p53 Agonism Beta-lactamase Assay, Phase 4 (AID 2283597; active means hit-call score of the fitted dose curve at least 0.9, where 1 is the maximum;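 further: hits lower the luminescence signal meaning cytotoxicity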). In short, it runs like this:
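We seeded HCT116 p53 reporter cells at 4000/well and waited 5 h. We then added compounds in DMSO at a 217-fold dilution and incubated for 16 h. Viability was read as CellTiter-Glo luminescence after 30 min at RT.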

Experiment [5] addresses Cellular tumor antigen p53 (Homo sapiens) (UniProt P04637). Nature of the experiment: TOX21_p53_BLA_p5_ratio: Tox21 HCT-116 p53 Agonism Beta-lactamase Assay, Ratio, Phase 5 (AID 2283599; active means hit-call score of the fitted dose curve at least 0.9, where 1 is the maximum). In short, it runs like this:
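HCT-116 cells carrying a p53-inducible beta-lactamase reporter were seeded at 4000 cells/well and dosed after 5 h with compound in DMSO (217-fold dilution). After 16 h at 37C, CCF4-AM substrate was added for 2 h, and the 460/530 nm emission ratio was scored as gain-of-signal versus DMSO.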

The nature of experiment [6]: TOX21_p53_BLA_p5_viability: Viability Assessment in the Tox21 HCT-116 p53 Agonism Beta-lactamase Assay, Phase 5 (AID 2283600; active means hit-call score of the fitted dose curve at least 0.9, where 1 is the maximum). Summed up: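 Compounds, pinned from DMSO at 217-fold dilution, were left on the cells for 16 h. The viability endpoint was ATP content measured by CellTiter-Glo luminescence, where falling signal reflects cytotoxicity.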
The target in experiment [7] is Cellular tumor antigen p53 (Homo sapiens) (UniProt P04637). Nature of the experiment: TOX21_p53_BLA_p4_ratio: Tox21 HCT-116 p53 Agonism Beta-lactamase Assay, Ratio, Phase 4 (AID 2283601; active means hit-call score of the fitted dose curve at least 0.9, where 1 is the maximum). In short, it runs like this: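 HCT116 cells carrying an inducible beta-lactamase reporter were plated at 4000 cells/well, rested 5 h, then exposed to compounds in DMSO (217-fold dilution) for 16 h at 37C. CCF4-AM substrate was loaded 2 h at room temperature; 460/530 nm emission ratio scored gain-of-signal versus DMSO.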

A short description of experiment [8]: CCTE_Shafer_MEA_acute_spike_number: CCTE's Neural Acute Assay for Total Number of Spikes, Shafer Lab (AID 2284008). In short, it runs like this: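 Rat cortical cultures, DIV 13/15, 37 C. 40 min baseline rec, cpd 0.03-40 uM, 40 min post-dose rec. Band-pass 300-5000 Hz, spike threshold 8x rms; % change in spike count per well, DMSO neg ctrl, loss-of-signal fit.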

Experiment [9] is described as follows: CCTE_Shafer_MEA_acute_firing_rate_mean: CCTE's Neural Acute Assay for Mean Firing Rate, Shafer Lab (AID 2284009).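 Further: analyzed for loss of signal so actives lower firing rate relative to DMSO.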 In short, it runs like this:
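Read-out: well-mean spike rate (spikes/recording length/electrodes), % change from 40 min pre-dose baseline to 40 min with compound. Rat cortical cultures, DIV 13 or 15, 37 C; 0.03-40 uM; DMSO as negative control.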

The nature of experiment [10]: CCTE_Shafer_MEA_acute_burst_number: CCTE's Neural Acute Assay for Single-Electrode Bursts, Shafer Lab (AID 2284013). Summed up:
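Rat cortical cultures, DIV 13/15; 40 min baseline, then 40 min with compound 0.03-40 uM, 37 C. Spikes: 300-5000 Hz band-pass, threshold 8x rms noise. Readout = % change in single-electrode bursts vs baseline, loss-of-signal fit.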

Experiment [11] can be described thus: CCTE_Shafer_MEA_acute_burst_duration_mean: CCTE's Neural Acute Assay for Mean Burst Duration, Shafer Lab (AID 2284014).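 Further: hits are decreases in mean burst duration relative to DMSO controls.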 Summed up: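 Primary rat cortical neurons on 16-electrode MEA wells, treated on DIV 13 or 15 with compound (0.03-40 uM; ≥3 wells each). 40-min baseline and 40-min exposure recordings at 37 C; percent change in mean burst duration per well versus DMSO.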

Experiment [12] is described as follows: CCTE_Shafer_MEA_acute_per_burst_spike_number_mean: CCTE's Neural Acute Assay for Average Number of Spikes Per Burst, Shafer Lab (AID 2284015).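 Further: hits are decreases in mean spikes per burst versus baseline.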 In short, it runs like this:
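Read-out: percent change in mean spikes per burst, each well's post-exposure 40-min recording versus its own 40-min baseline. Rat cortical cultures, DIV 13 or 15, compounds 0.03-40 uM; DMSO is negative control, loss-of-signal fitting.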

A short description of experiment [13]: CCTE_Shafer_MEA_acute_interburst_interval_mean: CCTE's Neural Acute Assay for Mean Interburst Interval, Shafer Lab (AID 2284016).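 Further: percent change of mean interburst interval versus each well's own pre-dose baseline; curves fitted for decrease in interburst interval relative to DMSO.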 In short, it runs like this: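 Rat cortical cultures, DIV 13/15; 20 min equilibration, 40 min baseline, compound 0.03-40 uM, 40 min re-recording, 37 C. Spikes detected at 8x rms noise (300-5000 Hz band-pass). Endpoint: % change in interburst interval, fitted in loss direction vs DMSO.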

The nature of experiment [14]: CCTE_Shafer_MEA_acute_burst_percentage_mean: CCTE's Neural Acute Assay for Percentage of Spikes in a Burst, Shafer Lab (AID 2284017).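 Further: curve fitted for loss of signal so potency reflects decreased burst percentage.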 In short, it runs like this:
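Rat cortical cultures, DIV 13/15, 37 C. Spikes detected at 8x rms noise (300-5000 Hz band-pass). Burst spikes/total spikes averaged across electrodes per well; % change post- vs pre-treatment (40 min each), loss-of-signal fit vs DMSO.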

Experiment [15] in a line: CCTE_Shafer_MEA_acute_per_network_burst_spike_number_std: CCTE's Neural Acute Assay for Standard Deviation of Number of Spikes in a Network Burst, Shafer Lab (AID 2284020).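 Further: fitted for decrease in spike-number SD versus DMSO so actives lower it.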 In short, it runs like this: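 Primary rat cortical neurons on 48-well MEAs (16 electrodes/well) recorded at DIV 13 or 15: 40-min baseline, then 40 min with compound (0.03-40 uM), 37 C. Value is percent change in SD of spikes per network burst, relative to DMSO.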

Experiment [16] in a line: CCTE_Shafer_MEA_acute_per_network_burst_electrodes_number_mean: CCTE's Neural Acute Assay for Mean Number of Electrodes in a Network Burst, Shafer Lab (AID 2284021).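 Further: curves fitted for decreases only so hits reduce electrodes per burst.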 In short, it runs like this: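 Readout: % change in mean electrodes active per network burst, post- vs pre-treatment, each well. Spikes detected at 8x rms noise after 300-5000 Hz band-pass; rat cortical cultures, DIV 13/15, compounds 0.03-40 uM, DMSO baseline.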

Experiment [17] in a line: CCTE_Shafer_MEA_acute_network_burst_percentage: CCTE's Neural Acute Assay for Percentage of Network Bursts, Shafer Lab (AID 2284022).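 Further: curves fitted for loss so actives lower network burst percentage.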 In short, it runs like this: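 Rat cortical cultures, DIV 13/15; 20 min equilibration, 40 min baseline, compound 0.03-40 uM, 40 min recording, 37 C. Spikes: 300-5000 Hz band-pass, threshold 8x rms noise. Readout: % change in network-burst spike fraction; loss direction vs DMSO.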

Experiment [18] in a line: CCTE_Shafer_MEA_acute_cross_correlation_HWHM: CCTE's Neural Acute Assay for Cross Correlation at Half Width at Half Maximum, Shafer Lab (AID 2284026).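 Further: percent change per well from pre-dose baseline in spike cross-correlogram half width; hits are a decrease in cross-correlogram half width relative to DMSO.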 In short, it runs like this: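 Read-out: half width at half maximum of action-potential cross-correlogram, percent change versus pre-treatment baseline, fitted in loss direction against DMSO. Rat cortical cultures, DIV 13 or 15, dosed 0.03-40 uM, 40-min recordings at 37 C.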

Experiment [19] can be described thus: CCTE_Shafer_MEA_dev_firing_rate_mean: CCTE's Neural Network Formation Assay for Mean Firing Rate, Shafer Lab (AID 2284031). Summed up: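 Rat primary cortical neurons were seeded on multielectrode arrays and treated from plating through day 12, with redosing at each feed. Spontaneous spiking was recorded four times; mean firing rate AUC was fitted downward against DMSO.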

The nature of experiment [20]: CCTE_Shafer_MEA_dev_per_burst_spike_percent: CCTE's Neural Network Formation Assay for Percent of Spikes in a Burst, Shafer Lab (AID 2284032).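 Further: fitted as a decrease in burst spike percentage below DMSO baseline.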 In short, it runs like this: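 Rat primary cortical neurons on 16-electrode MEA wells, dosed from plating day 0 for 12 days with renewal on DIV 5 and 9; spikes-in-bursts percentage averaged over bursting electrodes, collapsed as AUC across days 5, 7, 9, 12; loss direction versus DMSO.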

A short description of experiment [21]: CCTE_Shafer_MEA_dev_active_electrodes_number: CCTE's Neural Network Formation Assay for Number of Active Electrodes, Shafer Lab (AID 2284040; active means hit-call score of the fitted dose curve at least 0.9, where 1 is the maximum;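 further: potency for loss of active electrodes versus DMSO so lower counts are hits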). Summed up: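 Primary rat cortical neurons on 16-electrode MEA wells, exposed from day 0 through day 12 with compound renewed at DIV 5 and 9 feeds. Active electrodes (mean firing ≥5 spikes/min) counted at DIV 5, 7, 9, 12; trapezoidal AUC across days, loss-of-signal versus DMSO.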

Experiment [22] can be described thus: CCTE_Shafer_MEA_dev_burst_rate: CCTE's Neural Network Formation Assay for Burst Rate, Shafer Lab (AID 2284042). In short, it runs like this:
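Cells plated, treated day 0; recorded DIV 5, 7, 9, 12; fed and re-treated DIV 5, 9. Endpoint: bursts per recording time, active-electrode well mean, trapezoidal AUC, fitted in decreasing direction against DMSO baseline.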

Experiment [23] is described as follows: CCTE_Shafer_MEA_dev_per_burst_interspike_interval: CCTE's Neural Network Formation Assay for Burst Interspike Interval, Shafer Lab (AID 2284044).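 Further: potency for a decrease of within-burst interspike interval below DMSO level.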 Summed up: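 Readout is the average time between spikes inside single-electrode bursts, taken as a well mean across bursting electrodes. Cortical neurons from rat developed networks on MEA plates under continuous 12-day exposure; recordings on days 5, 7, 9 and 12 were integrated by trapezoidal AUC.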

Inconclusive results are not listed. Calls of active or inactive are those of the source. How the source made its calls, unless noted: active means hit-call score of the fitted dose curve at least 0.9, where 1 is the maximum; inactive means score below 0.9.

Take `CC1(C)[C@H](C=C(Cl)Cl)[C@@H]1C(=O)O[C@@H](C#N)c1cccc(Oc2ccccc2)c1`: the result in [1], in [2], in experiment [3], in experiment [4], in experiment [5] and in experiment [6] was inactive. Also, the outcome in experiment [7], in experiment [8], in experiment [9], in experiment [10], in experiment [11] and in experiment [19] was inactive. Further, the call in experiment [22] was inactive. In addition, the AC50 (in general, the concentration giving half of the maximal activity seen) in experiment [12] is 2610 nM (active); in experiment [13], 1120 nM (active); in experiment [14], 2240 nM (active); in experiment [15], 682 nM (active); in [16], 1230 nM (active); in experiment [17], 2980 nM (active). The AC50 was 15000 nM (active) in [18], 8960 nM (active) in experiment [20], 15000 nM (active) in experiment [21] and 4060 nM (active) in experiment [23].

These data come from PubChem BioAssay (EPA / NIEHS).
